# CHO-K1 Ca antag: M1 antagonist counterscreen hit in parental CHO-K1 cells | ATP-induced calcium, Fluo-8 fluorescence | inhibition, % at 3 µM | 360,000 compounds, 0.6% hits | AID 602250;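 active = inhibition above a per-plate cutoff, the plate's mean sample inhibition plus 3 SD, cut at about 24% in these data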;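 note: 0% = DMSO plus EC80 ATP and 100% = DMSO alone without ATP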
# CHRM1 antagonist: human CHRM1 antagonism. inhibition, % at 3 µM. 360,000 compounds, 1.3% hits. CHO-K1 hM1, Fluo-8 calcium fluorescence, ACh EC80 antagonist;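 active = percent inhibition above its own plate's cutoff, namely the mean of that plate's compound wells plus 3 SD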;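 note: peak over basal fluorescence ratio during 140 s after agonist addition; 0% = ACh EC80 plus DMSO and 100% = DMSO alone without agonist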
# Target sequence (P11229 whole entry, looked up): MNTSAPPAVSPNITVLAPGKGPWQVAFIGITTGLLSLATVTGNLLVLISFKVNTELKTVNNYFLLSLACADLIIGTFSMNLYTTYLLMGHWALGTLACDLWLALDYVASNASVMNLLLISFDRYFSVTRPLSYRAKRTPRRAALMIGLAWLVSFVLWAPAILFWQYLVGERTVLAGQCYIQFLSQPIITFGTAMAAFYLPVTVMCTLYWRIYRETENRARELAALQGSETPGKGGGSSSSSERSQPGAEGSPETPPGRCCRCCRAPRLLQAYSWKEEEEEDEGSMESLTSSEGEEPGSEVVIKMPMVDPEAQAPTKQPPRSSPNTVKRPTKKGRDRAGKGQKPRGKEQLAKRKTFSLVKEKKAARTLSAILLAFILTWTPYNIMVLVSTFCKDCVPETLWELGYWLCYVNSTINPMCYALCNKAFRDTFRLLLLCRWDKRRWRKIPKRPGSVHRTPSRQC
# CHO-K1 Ca ag: counter-screen for M1 agonists: effect in parental CHO-K1 cells | Fluo-8 calcium fluorescence; scaled to maximal ATP response, vehicle zero | activation, % at 3 µM | 360,000 compounds, 0.48% hits | AID 602248; in the data active = activation above about 15%;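 note: untransfected CHO-K1 host cells lacking M1 receptor as counterscreen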
# CHO-K1 Ca PAM: M1 PAM counterscreen hit in parental CHO-K1 cells. ATP EC20, Fluo-8 calcium fluorescence; 0% at ATP EC20, 100% at ATP max. activation, % at 3 µM. 360,000 compounds, 0.02% hits. AID 602247;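 active = activation above the run cutoff, the mean activation of all test compounds plus 3 SD, cut at about 40% in these data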;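 note: peak over basal fluorescence ratio in a 140 s read after ATP addition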
# M1 ag: human M1 muscarinic receptor agonism; CHO-K1 hM1, Fluo-8 calcium fluorescence, agonist mode; 0% DMSO, 100% acetylcholine EC100; activation, % at 3 µM; 360,000 compounds, 0.33% hits; AID 588814;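 active = activation above the run's mean compound activation plus 3 SD, cut at about 16% in these data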;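 note: peak over basal fluorescence ratio within a 140 s kinetic read after compound addition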
# M1 PAM: positive allosteric modulators of human M1 muscarinic receptor. P11229. CHO-K1 hM1, Fluo-8 calcium fluorescence, ACh EC20; 0% = ACh EC20, 100% = maximal ACh. activation, % at 3 µM. 360,000 compounds, 0.088% hits; in the data active = activation above about 19%, passing the limit was not always enough
# Active calls of the source: *; · = no result shown. Most compounds without a hit are left out; they make up all but 2.3% or so of the library.
SMILES,CHO-K1 Ca antag,CHRM1 antagonist,CHO-K1 Ca ag,CHO-K1 Ca PAM,M1 ag,M1 PAM
CSCCC(NC(=O)c1ccco1)C(=O)NCC1CCCCC1 (centres undefined),-18,-24,0,2,-1,24*
Cc1ccc(NC(=O)CC2Oc3ccc(C)cc3NC2=O)cc1 (centres undefined),9,-13,0,0,-2,10
O=C(NC(c1ccccc1)c1ccccc1)C1CCCO1 (centres undefined),4,-4,21*,5,-2,7
CN(CCN(C)C(C)(C)C)C(=O)C(c1ccccc1)c1ccccc1,-2,97*,1,-10,-6,-27
O=C(Oc1ccc2c(c1)O/C(=C\c1ccncc1)C2=O)c1cccs1,7,2,2,-12,-1,6
CCN(CC(=O)Nc1ccc(C(=O)OC)cc1)C1CCCCC1,-8,4,1,10,-11,0
Cc1ccc(C(=O)NCCSc2c(C)[nH]c3ccccc23)cc1[N+](=O)[O-],5,14,5,-3,-4,-15
CN(C(=O)Cn1c(Cl)nc2c1c(=O)n(C)c(=O)n2C)C1CCS(=O)(=O)C1 (centres undefined),4,23*,0,-21,-2,-10
c1ccc(CC2CCN(Cc3ccccn3)CC2)cc1,-14,8,-1,5,-7,-6
COc1ccc(S(=O)(=O)N2C[C@H]3CON(C)[C@H]3C[C@H]2c2ccc(-c3cc4ccccc4o3)cc2)cc1,-9,0,1,12,-2,-1
CC(C)Oc1ccc(C2C(C#N)=C(N)Oc3c2oc(CO)cc3=O)cc1 (centres undefined),2,-1,15*,19,-4,7
CSc1ccccc1OCc1cc(C(=O)NCC(C)Oc2cccnc2)no1 (centres undefined),-11,-8,4,9,-4,1
COc1ccc(-c2nc(C#N)c(N3CCN(c4ccccc4)CC3)o2)cc1,9,29*,0,-10,-1,-15
Cc1ccc(OCCSc2nc3ccccc3n2CC(=O)O)c(C(C)C)c1,-12,3,0,3,-8,3
COc1ccc(-c2cc(C(F)F)n3ncc(C(=O)N4CCSCC4)c3n2)cc1,15,27*,-1,-6,-5,-9
CC(C)(C)NC(=S)NNC(=O)[C@H]1C[C@@H]1c1ccccc1,-7,11,2,16,-3,2
COc1ccc(S(=O)(=O)N2CCSCC2)cc1C(N)=O,-4,-9,1,-5,-3,2
O=c1[nH]c(Cc2ccccn2)nc2scc(-c3ccc(Cl)cc3)c12,-5,-5,1,23,26*,5
Cc1ccc(C)c(NC(=O)C(NCC(C)(C)N2CCOCC2)c2ccccc2)c1 (centres undefined),-10,92*,1,17,-8,-27
O=c1c2ccccc2nnn1Cc1nnc(-c2ccccc2Br)o1,-29,-5,11,18,16*,8
O=C(C/C=N\OCc1ccc([N+](=O)[O-])cc1)Nc1ccc(F)cc1F,4,-15,29*,12,-8,8
CCO[C@@H]1OC(C(=O)NCc2ccccc2)=C[C@H](c2ccc(Br)cc2)[C@H]1CCCO,3,68*,0,-11,-11,-34
CN(C)c1ccc(C=C2SC(=S)N(Cc3ccco3)C2=O)cc1,12,17,12,-6,20*,-16
COc1ccc(C(=O)NCCc2nnc(SCC(=O)Nc3ccccc3)n2C)cc1,25*,-31,0,-8,10,8
CC1CN(c2nc3c(c(=O)n(C)c(=O)n3C)n2Cc2c(F)cccc2Cl)CC(C)O1 (centres undefined),-1,-8,0,18,18*,7
CCOc1ccc(OCCC(=O)OCC(=O)Nc2cc(OCC)c(N3CCOCC3)cc2OCC)cc1,0,-3,0,2,-3,6
